The source of these data is PubChem BioAssay (NCATS).

Molecules are shown by their SMILES. “And” between values parts separate entries of the source, which are not always exact repeats. Equal entries are not always repeated. Inconclusive results are not listed. Some compounds were tested as several samples or in several runs, with calls that do not always agree. A number with no mark means an inactive call. The source made the active and inactive calls. Calls come from the whole dose curve; as a rule, active = well fitted inhibition curve with a large enough effect; inconclusive = small, poorly fitted or top-dose-only effect; inactive = flat fitted curve, though single readings scatter.

One assay has as its system CRL-7250. The assay is described as follows: Cytotoxic Profiling of Annotated Libraries Using Quantitative High-Throughput Screening (AID 1296008). The conditions noted are these: Five cell lines viability, CellTiter-Glo ATP luminescence, 48-72 h; max response: stronger effect = lower value. The gist of the method: (§1)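 Cells exposed to compounds for 48 or 72 hr at 37 degrees Celsius. Viability read as ATP-coupled luminescence with CellTiter-Glo after 10 min at room temperature.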
A general note: Cellular ATP, detected with luciferase, serves as a proxy for viable cell number.

Assay [1] concerns HaCat. Described as above. The conditions noted are these: Five cell lines viability, CellTiter-Glo ATP luminescence, 48-72 h; max response: stronger effect = lower value. The gist of the method: as §1
The next assay relates to KB-3-1. The description is as above. To be noted: Five cell lines viability, CellTiter-Glo ATP luminescence, 48-72 h; max response: stronger effect = lower value. The gist of the method: as §1
The subject of the next assay is NIH3T3. Described as above. The conditions noted are these: Five cell lines viability, CellTiter-Glo ATP luminescence, 48-72 h; max response: stronger effect = lower value. The gist of the method:
as §1

Assay [2] relates to HACAT. The assay is described as follows: qHTS assay to identify novel small-molecules to repurpose for Merkel cell carcinoma treatment (AID 1296009). To be noted: MCC and control cell lines, CellTiter-Glo viability, 72 h; at 44.8 µM (top of the series) unless noted. The gist of the method: (§2)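 Dose-response viability screen; 72 hr exposure at 37 degree celsius; CellTiter-Glo added, 10 min room temperature, luminescence read; RLUs scaled between no-cell and DMSO wells.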
A general note: In qHTS, concentration-response curves come from the screen itself.

In a further assay the test system is MCC-13. Described as above. The conditions noted are these: MCC and control cell lines, CellTiter-Glo viability, 72 h; series mostly up to 46 µM. The gist of the method:
as §2

For another assay, the system named is MCC-26. The description is as above. The conditions noted are these: MCC and control cell lines, CellTiter-Glo viability, 72 h; series mostly up to 46 µM. The gist of the method: as §2
For the next assay, the system named is HEK293. The assay is described as follows: Cytotoxic Profiling of Annotated Libraries Using Quantitative High-Throughput Screening (AID 1296008). The conditions noted are these: Five cell lines viability, CellTiter-Glo ATP luminescence, 48-72 h; max response: stronger effect = lower value. The gist of the method: as §1
% is set by controls: 0 for no effect and ±100 for the full control effect; potency is the fitted concentration of half-maximal effect.
Note: nearly all actives have a fitted effect of over 60% in size.

Take `COC(=O)N[C@H](C(=O)N1CCC[C@@H]1c1ncc(-c2ccc(-c3ccc(-c4cnc([C@@H]5CCCN5C(=O)[C@@H](NC(=O)OC)C(C)C)[nH]4)cc3)cc2)[nH]1)C(C)C`: the call with CRL-7250, in the assay with HaCat [1] and in the assay on HACAT [2] was inactive. In addition, the max response is 1.64% with KB-3-1 and 2.81% in the assay with NIH3T3. The Potency result in the assay with MCC-13 and in the assay on MCC-26 was “inactive” in each case.
On to `CCn1c(C(=O)N(C2CC2)C2CC2)cc2c3c(ncn3C)c(Nc3cc(C)n(C)n3)nc21`, for which the max response in the assay with CRL-7250 was 3.88% and -9.32%; in the assay with HaCat [1], 2.37% and -28.6%; in the assay on KB-3-1 it was 3.91% and 9.29%. Besides, the Potency in the assay on NIH3T3 is 23.5 µM (active). Besides, the Potency entry in the assay on MCC-13 and with MCC-26 was “inactive” in each case.
On to `N[C@@]1(C(=O)O)CS(=O)(=O)[C@H]2[C@H](C(=O)O)[C@H]21`, for which the max response is -30.1% in the assay on CRL-7250, -18.8% in the assay with KB-3-1 and -12.5% in the assay on NIH3T3. Also, the outcome with HaCat [1] and with HACAT [2] was inactive. The Potency result with MCC-13 and with MCC-26 was “inactive” each time.
With `CCS(=O)(=O)N1CC(CC#N)(n2cc(-c3ncnc4[nH]ccc34)cn2)C1`, the figures for the max response in the assay on CRL-7250 and with HaCat [1] were -3.54% and -22.3%, respectively. In addition, the Potency in the assay on HaCat [1] is 5.17 µM (active). Also, the Potency result in the assay on MCC-13 was “inactive”.
`CS(=O)(=O)N(Cc1ccco1)CC(O)Cn1c2ccccc2c2ccccc21` (stereo not given): the max response in the assay on CRL-7250 is -10% and -6.7%; with HaCat [1], -8.74%; in the assay on KB-3-1, -4.93% and 3.15%; in the assay with NIH3T3, -17.4% and 0.438%. Besides, the molecule was classed as inactive in the assay with HaCat [1] and in the assay with HACAT [2]. Besides, the Potency entry in the assay with MCC-13 and in the assay on MCC-26 was “inactive” throughout.
As for `CN(C)CCC=C1c2ccccc2COc2ccc(CC(=O)O)cc21`, the molecule was classed as inactive in the assay with CRL-7250, with HaCat [1], with KB-3-1, in the assay with NIH3T3 and with HACAT [2]. For the same molecule, the Potency result in the assay with MCC-13 and in the assay on MCC-26 was “inactive” throughout.
As for `COc1cc(O)c2c(c1)C(=O)c1cc(C)cc(O)c1C2=O`, the result in the assay on CRL-7250 and in the assay with NIH3T3 was inactive. The max response with HaCat [1] was -5.67%; in the assay with KB-3-1 it was -1.03%. Moreover, the Potency result with MCC-13 and in the assay with MCC-26 was “inactive” throughout.
Regarding `CON=C(C(=O)N[C@@H]1C(=O)N2C(C(=O)OCOC(=O)C(C)(C)C)=C(C=Cc3scnc3C)CS[C@H]12)c1csc(N)n1`, the result in the assay with CRL-7250, with HaCat [1], with NIH3T3 and with HACAT [2] was inactive. In the assay on KB-3-1, the max response was 0.86%. Besides, in the assay on MCC-13, the Potency result was “inactive”.
On to `NS(=O)(=O)c1cccc2c1C(=O)c1cccc(O)c1C2=O`, for which the Potency in the assay with CRL-7250 was 0.526 µM (active); in the assay with HEK293 it was 16.6 µM (active); in the assay on NIH3T3, 0.935 µM (active); in the assay on MCC-26, 0.833 µM (active).
In the case of `CC1(C)S[C@H]2[C@H](NC(=O)[C@@H](N)c3ccc(O)cc3)C(=O)N2[C@@H]1C(=O)O`, the molecule was called inactive in the assay on CRL-7250, in the assay with HaCat [1], in the assay on KB-3-1 and in the assay with HACAT [2]. For the same molecule, the max response in the assay with NIH3T3 is 4.61%. Also, the Potency entry in the assay on MCC-13 and with MCC-26 was “inactive” throughout.
Regarding `CN(C)Cc1cccc(N=C(c2ccccc2)c2c(O)[nH]c3cc(C(=O)N(C)C)ccc23)c1`, the Potency in the assay on CRL-7250 is 20.9 µM (active); in the assay on NIH3T3, 13.2 µM (active). Besides, the max response with HaCat [1] is -49.2%; in the assay with KB-3-1, -15%. For the same molecule, the Potency result with MCC-13 was “inactive”.
Consider `C[C@H](NC(=O)c1sccc1OCc1ccc(Cl)cc1)c1ccccc1`, for which the Potency was 29.6 µM (active) with CRL-7250, 16.6 µM (active) in the assay with HEK293 and 20.9 µM (active) in the assay on KB-3-1. Also, the max response in the assay on NIH3T3 is -27.6%. In addition, the Potency result in the assay with MCC-13 and with MCC-26 was “inactive” throughout.
For the molecule `COC[C@@H](c1ccc(C(F)(F)F)cc1)N1CCN(C2(C)CCN(C(=O)c3c(C)ncnc3C)CC2)C[C@H]1C`, the max response in the assay on CRL-7250 is -6.4%; in the assay with HaCat [1], -0.948%; with KB-3-1 it was 5.03%; in the assay with NIH3T3 it was 4.62%. In the assay on MCC-13, the Potency result was “inactive”.
In the case of `NC(=O)c1cccc(-c2cc(Nc3ccc(OC(F)(F)F)cc3)ncn2)c1`, the max response in the assay on CRL-7250 was -7.69% and -0.175%; in the assay on KB-3-1 it was -13.5%; with NIH3T3, 0.478% and -10.9%. The call in the assay on HaCat [1] and with HACAT [2] was inactive. In addition, the Potency result in the assay on MCC-13 and in the assay with MCC-26 was “inactive” in each case.
In the case of `CO[C@H]1C=CC=C(C)C(=O)NC2=CC(=O)C(NCCN(C)C)=C(C[C@@H](C)C[C@H](OC)[C@@H](O)[C@@H](C)C=C(C)[C@@H]1OC(N)=O)C2=O`, the Potency in the assay with CRL-7250 is 0.0526 µM (active); with HaCat [1], 0.0332 µM (active); in the assay with KB-3-1, 0.0372 µM (active); in the assay on NIH3T3, 0.132 µM (active); with MCC-13 it was 4.69 µM (active); in the assay on MCC-26, 3.72 µM (active).
In the case of `O=c1c(-c2ccc(O)cc2)coc2cc(O[C@@H]3O[C@H](CO)[C@H](O)[C@H](O)[C@H]3O)ccc12`, the max response was -13.5% in the assay with CRL-7250, -4.86% in the assay on HaCat [1] and 1.51% with NIH3T3. For the same molecule, the result in the assay on KB-3-1 was inactive. Further, the Potency result in the assay on MCC-13 and with MCC-26 was “inactive” throughout.
Regarding `O=C1NC(=O)C(=Cc2ccc(-c3ccc(F)cc3)o2)S1`, the max response with CRL-7250 is -0.559%; in the assay on HaCat [1], -17.4%; in the assay on KB-3-1, -5.29%; in the assay with NIH3T3, -13.2%. For the same molecule, the Potency result in the assay on MCC-13 is “inactive”.
In the case of `C=C1C(=O)[C@@]23C(CC[C@@H]1[C@H]2O)[C@@]12CO[C@]3(O)[C@@H](O)[C@@H]1C(C)(C)CC[C@@H]2O` (stereo not given in full), the Potency with CRL-7250 is 18.4 µM (active); in the assay with HEK293, 13.2 µM (active) and 8.2 µM (active); with NIH3T3 it was 18.7 µM (active); with MCC-13, 16.6 µM (active).
Turning to `CC(C)(C)Cn1c(N)nc2ccc(-c3[nH]c(C(C)(C)C)nc3-c3ccc(F)cc3)nc21`, the max response with CRL-7250 is -25.6% and -19.9%. Further, the Potency was 11.6 µM (active) with HEK293; 5.9 µM (active) and 4.61 µM (active) with HaCat [1]. Moreover, the Potency entry with MCC-26 was “inactive”.
